Assay results as given in ChEMBL document CHEMBL4513146, “CO-ADD screening of Karazin Kharkiv National University (Ukraine) compounds”.
Entries with a potency or affinity are not part of this list.

Tests used:
Klebsiella pneumoniae = conditions: Concentration 32 ug.mL-1;; ASSAY_TEST Inhibition of Bacterial Growth; detection method Absorption (OD600); MEDIA CAMHB; plate type 384well; NBS; CORNING #3640; time 18 hr
Candida albicans = conditions: Concentration 32 ug.mL-1; ASSAY_TEST Inhibition of Fungal Growth; detection method Absorption (OD530)
Cryptococcus neoformans = conditions: Concentration 32 ug.mL-1; ASSAY_TEST Inhibition of Fungal Growth; detection method Resazurin; Absorption (OD600-OD570); plate type 384well; NBS; CORNING #3640

| Compound | Inhibition (Klebsiella pneumoniae) [%] | Inhibition (Candida albicans) [%] | Inhibition (Cryptococcus neoformans) [%] |
| --- | --- | --- | --- |
| Cc1ccc(NC(=O)Cn2nc3ccc(SCc4ccc(Cl)cc4)nn3c2=O)cc1C | 8.36 | 3.97 | -21.31 |
| CCc1nnc2c(S(=O)(=O)N(Cc3cc(F)cc(F)c3)c3cccc(F)c3)cccn12 | 12.81 | 4.8 | -5.16 |
| Cc1ccc(-c2ccc3nnc(CCC(=O)N4CCN(C(=O)c5ccco5)CC4)n3n2)cc1C | 19.25 | 2.04 | -14.25 |
| CCOc1ccc(-n2ccn3c(SCC(=O)Nc4ccc(C)cc4Cl)nnc3c2=O)cc1 | 9.51 | 5.12 | -6.58 |
| CC(=O)c1cccc(NC(=O)Cn2c(=O)c3nnc(C(C)C)n3c3ccccc32)c1 | 4.91 | 5.31 | -19.11 |
| Cc1ccc(NC(=O)Cn2nc3c(Sc4ccccc4)nc4ccccc4n3c2=O)cc1C | 0.03 | 0.48 | -2.74 |
| O=C(Cn1nc2c3c4c(sc3ncn2c1=O)CCCC4)NCCc1ccc(Cl)cc1 | 9.47 | 7.92 | -14.7 |
| COc1ccc(Cl)cc1NC(=O)CSc1nc2ccccc2n2cnnc12 | 13.26 | 6.06 | -17.53 |
| O=C(Cn1nc2c3cc(-c4ccc(Cl)cc4)nn3ccn2c1=O)NC1CCCC1 | 4.67 | 2.49 | -18.35 |
| O=C(NCc1ccccc1)c1ccc2nn(CC(=O)N3CCN(c4ccccc4F)CC3)c(=O)n2c1 | 7.35 | 4.65 | -15.87 |
| Cc1ccc(NC(=O)Cn2nc3c(SCc4ccccc4)nccn3c2=O)cc1C | 8.81 | 15.8 | -18.48 |
| CCOc1ccc(-n2ccn3c(SCC(=O)Nc4cccc(CC)c4)nnc3c2=O)cc1 | -1.92 | 12.86 | -9.18 |
| CCCCc1ccc(NC(=O)Cn2nc3c(SC4CCCCC4)nccn3c2=O)cc1 | 1.99 | 20.8 | -5.76 |
| Cc1ccc(NC(=O)CSc2nnc3c4cc(-c5ccccc5)nn4ccn23)c(C)c1 | -1.1 | 4.18 | -18.24 |
| CSc1ccc(CNC(=O)Cn2nc3c(N4CCN(c5ccccc5)CC4)nccn3c2=O)cc1 | 15.47 | 1.95 | -6.85 |
| Cc1ccc(Sc2nccn3c(=O)n(CC(=O)Nc4cccc(Cl)c4)nc23)c(C)c1 | 8.68 | 4.74 | -21.78 |
| Cc1ccccc1Cn1nc2c(=O)n(-c3ccc(Br)cc3)ccn2c1=O | 14.05 | 0.14 | -2.03 |

| Compound | Inhibition (Klebsiella pneumoniae) [%] | Inhibition (Candida albicans) [%] | Inhibition (Cryptococcus neoformans) [%] |
| --- | --- | --- | --- |
| Cc1ccc(C)c(Cn2nc3c(=O)n(-c4ccc(C)c(C)c4)ccn3c2=O)c1 | 6.6 | 1.95 | -10.52 |
| Cn1c(=O)c2sccc2n2c(=O)n(Cc3cccc(Br)c3)nc12 | 5.37 | 10.92 | -9.95 |
| O=C(CSc1nnc2c(=O)n(Cc3ccc(F)cc3)ccn12)NCC1CCCO1 (configuration not stated) | 11.7 | 1.72 | -16.29 |
| COc1ccc(NC(=O)Cn2nc3c4cc(-c5ccc(C)c(C)c5)nn4ccn3c2=O)c(OC)c1 | -0.09 | 3.53 | -22.33 |
| O=c1c2sccc2n2c(=O)n(Cc3cccc(Cl)c3)nc2n1Cc1cccs1 | 3.75 | 61.44 | -14.34 |
| Cc1cc(C)cc(NC(=O)Cn2nc3c4cc(-c5ccc(Cl)cc5)nn4ccn3c2=O)c1 | 7.37 | 6.87 | -7.11 |
| O=C(Cn1nc2c(Sc3ccccc3)nccn2c1=O)Nc1ccc2c(c1)OCCO2 | 12.02 | -0.06 | -3.83 |
| COc1ccc(OC)c(NC(=O)Cn2nc3c4cc(-c5ccc(F)cc5)nn4ccn3c2=O)c1 | 1.37 | 3.04 | -6.46 |
| Cc1ccc(CN(c2ccc(C(C)C)cc2)S(=O)(=O)c2cccn3c(C)nnc23)cc1 | 0.92 | 1.03 | -9.63 |
| O=S(=O)(c1ccc2nncn2c1)N(Cc1ccccc1F)c1cccc(F)c1 | -5.56 | 2.89 | -8.33 |
| COc1cc(OC)c(NC(=O)Cn2nc3ccc(Sc4ccc(C)cc4)nn3c2=O)cc1Cl | -1.47 | 29.33 | -7.45 |
| Cc1ccc(NC(=O)Cn2c(=O)c3nnc(C)n3c3ccccc32)cc1C | 6.79 | 0.69 | -4.45 |
| O=c1c2sccc2n2c(=O)n(Cc3cccc(F)c3)nc2n1Cc1cccs1 | -6.06 | 36.13 | -19.84 |
| CCOc1ccc(-n2ccn3c(SCC(=O)c4ccc(F)cc4)nnc3c2=O)cc1 | 1.88 | 2.02 | -5.27 |
| Cn1c(=O)c2sccc2n2c(=O)n(Cc3ccc(Cl)cc3)nc12 | 4.35 | -0.47 | -19.86 |
| Cc1cc(C)c(NC(=O)Cn2nc3c(SCc4ccc(Cl)cc4)nccn3c2=O)c(C)c1 | 8.66 | 25.19 | -17.24 |
| COc1ccc(NC(=O)c2ccc3nn(CC(=O)Nc4ccc(C)c(F)c4)c(=O)n3c2)cc1 | 0.39 | 10.47 | -14.12 |
